Compounds with a hit are over-represented: about 4.9% of the library has one in this group of screens.
UCHL1 inh: inhibitors of human UCHL1 deubiquitinase | actives 0.2% (n = 47,000) | purified UCHL1, Ub-rhodamine cleavage fluorescence | inhibition, % at 20 µM
USP8 block: inhibitors of human USP8 deubiquitinase; P40818; purified USP8, Ub-rhodamine cleavage fluorescence, 30 min; inhibition, % at 20 µM; actives 4.2% (n = 47,000); AID 1645853
USP7 block: human USP7 deubiquitinase inhibition; Q93009; purified USP7, Ub-rhodamine cleavage fluorescence; inhibition, % at 20 µM; actives 0.3% (n = 47,000); AID 1645854
OTUD3 block: inhibitors of human OTUD3 deubiquitinase; purified OTUD3, Ub-rhodamine fluorescence, 2 h; inhibition, % at 25 µM; actives 0.7% (n = 47,000); AID 1645858; Q5T2D3
USP10 inh: human USP10 deubiquitinase inhibition. Q14694. AID 1645856. actives 1.1% (n = 47,000). purified USP10, Ub-rhodamine fluorescence, 60 min. inhibition, % at 20 µM
Target sequence (Q14694 whole entry, looked up): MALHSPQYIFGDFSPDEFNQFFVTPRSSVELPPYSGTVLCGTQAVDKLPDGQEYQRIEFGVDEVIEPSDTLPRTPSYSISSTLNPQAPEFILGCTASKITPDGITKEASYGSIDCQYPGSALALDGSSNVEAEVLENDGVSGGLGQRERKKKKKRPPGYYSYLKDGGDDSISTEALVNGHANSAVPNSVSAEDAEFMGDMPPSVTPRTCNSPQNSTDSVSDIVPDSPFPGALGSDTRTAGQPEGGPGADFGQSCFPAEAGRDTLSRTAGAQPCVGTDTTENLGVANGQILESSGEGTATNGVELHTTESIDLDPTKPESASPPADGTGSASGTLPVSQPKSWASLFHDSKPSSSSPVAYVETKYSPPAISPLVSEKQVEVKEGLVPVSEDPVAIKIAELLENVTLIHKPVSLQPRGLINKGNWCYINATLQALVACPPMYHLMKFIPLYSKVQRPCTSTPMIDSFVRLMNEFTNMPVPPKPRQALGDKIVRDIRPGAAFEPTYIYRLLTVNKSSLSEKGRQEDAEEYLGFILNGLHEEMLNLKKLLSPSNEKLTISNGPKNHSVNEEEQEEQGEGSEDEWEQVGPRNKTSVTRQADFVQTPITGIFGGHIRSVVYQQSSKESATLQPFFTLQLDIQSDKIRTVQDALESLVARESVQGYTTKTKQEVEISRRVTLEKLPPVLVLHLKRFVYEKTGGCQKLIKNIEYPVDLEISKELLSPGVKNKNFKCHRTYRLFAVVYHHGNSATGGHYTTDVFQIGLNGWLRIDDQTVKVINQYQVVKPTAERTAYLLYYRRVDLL
Hits are given with their value. Rule as the data show it: active = inhibition above about 30%; inactive = the rest.

CCc1cccc(C)c1NC(=O)Cn1c(C(C)NC(=O)c2ccc(C)cc2)nc2ccccc21 (stereo not drawn) was read as UCHL1 inh inactive, USP8 block 75, USP7 block inactive, OTUD3 block inactive and USP10 inh 44.
For CS(=O)(=O)N1CCN(c2ccccc2NC(=O)COc2cccc3ccccc23)CC1 the results were UCHL1 inh inactive, USP8 block inactive, USP7 block inactive, OTUD3 block inactive and USP10 inh inactive.
O=C(Nc1cccc(F)c1)c1c(O)c2cnn(Cc3ccccc3)c2[nH]c1=O was read as UCHL1 inh inactive, USP8 block 61.5, USP7 block inactive, OTUD3 block inactive and USP10 inh inactive.
For CCN(Cc1ccc2c(c1)OCO2)C(=O)Cn1cnc2c(cnn2-c2ccccc2)c1=O the results were UCHL1 inh inactive, USP8 block inactive, USP7 block inactive, OTUD3 block inactive and USP10 inh inactive.
Screening CC(C)(C)c1nn(-c2ccc(Cl)cc2)c2[nH]c(=O)c(CNCCc3ccccc3)cc12 returned UCHL1 inh inactive, USP8 block inactive, USP7 block inactive, OTUD3 block inactive and USP10 inh inactive.
CC(=O)c1cccc(-c2cnc3sc(NCC4CCOCC4)nn23)c1 was read as UCHL1 inh inactive, USP8 block inactive, USP7 block inactive, OTUD3 block inactive and USP10 inh inactive.
Cc1cc(C)n(-c2ccc(C(=O)Nc3ccccn3)nn2)n1 was read as UCHL1 inh inactive, USP8 block inactive, USP7 block inactive, OTUD3 block inactive and USP10 inh inactive.
For COc1ccc(-n2c(=O)c(C3c4[nH]c5ccccc5c4CCN3C)c(O)n(C)c2=O)cc1 (stereo not drawn) the results were UCHL1 inh inactive, USP8 block inactive, USP7 block inactive, OTUD3 block inactive and USP10 inh inactive.
Cc1cccc(-n2nnc3c(=O)n(CC(=O)Nc4ccc5c(c4)OCO5)cnc32)c1 was read as UCHL1 inh inactive, USP8 block 31.4, USP7 block inactive, OTUD3 block inactive and USP10 inh inactive.
COc1cccc(-n2ccc(=O)c(-c3nc(-c4ccccc4Cl)no3)n2)c1 was read as UCHL1 inh inactive, USP8 block 68, USP7 block inactive, OTUD3 block inactive and USP10 inh inactive.
COc1ccc(NC(=O)c2[nH]nc3c2COc2ccccc2-3)c(OC)c1 was read as UCHL1 inh inactive, USP8 block 59, USP7 block inactive, OTUD3 block inactive and USP10 inh inactive.
Screening O=C(NCc1ccc2c(c1)OCO2)c1nn(C23CC4CC(CC(C4)C2)C3)cc1[N+](=O)[O-] returned UCHL1 inh inactive, USP8 block inactive, USP7 block inactive, OTUD3 block 32.6 and USP10 inh inactive.
For NCCn1nc(C2CCN(C(=O)Cc3ccccc3F)C2)c2cccnc21 (stereo not drawn) the results were UCHL1 inh inactive, USP8 block inactive, USP7 block inactive, OTUD3 block inactive and USP10 inh inactive.
For CCc1ccc(S(=O)(=O)Nc2ccc3[nH]ncc3c2)cc1 the results were UCHL1 inh inactive, USP8 block 34.9, USP7 block inactive, OTUD3 block inactive and USP10 inh inactive.
`CSc1nc(SCC(=O)c2ccc(Br)cc2)c2c3c(sc2n1)COC(C)(C)C3` gave UCHL1 inh inactive, USP8 block inactive, USP7 block inactive, OTUD3 block inactive and USP10 inh inactive.
Screening O=C(COc1ccccc1)Nc1ccc(-c2nc3cnccc3o2)c(O)c1 returned UCHL1 inh inactive, USP8 block 84.0, USP7 block 36.2, OTUD3 block inactive and USP10 inh inactive.
For Cc1ccc(-n2ncc3c2ncn2nc(-c4cccnc4)nc32)cc1C the results were UCHL1 inh inactive, USP8 block inactive, USP7 block inactive, OTUD3 block inactive and USP10 inh inactive.
Screening Cc1ccccc1Nc1c(-c2ccccc2O)nc2c(C)cccn12 returned UCHL1 inh inactive, USP8 block inactive, USP7 block inactive, OTUD3 block inactive and USP10 inh inactive.
Screening O=C(COC(=O)CCc1nc2ccccc2[nH]c1=O)Nc1ccc([N+](=O)[O-])cc1 returned UCHL1 inh inactive, USP8 block 81, USP7 block inactive, OTUD3 block inactive and USP10 inh inactive.
Screening O=C(Nc1cccnc1)C1c2ccccc2C(=O)N(C2CCCC2)C12CCCCC2 (stereo not drawn) returned UCHL1 inh inactive, USP8 block 35.7, USP7 block inactive, OTUD3 block inactive and USP10 inh inactive.
c1ccc2c(c1)CCc1c-2nc2ccccc2c1N1CCOCC1 was read as UCHL1 inh inactive, USP8 block 83.0, USP7 block inactive, OTUD3 block inactive and USP10 inh inactive.
COc1ccc(NC(=O)c2ccco2)cc1NC(=O)COc1ccc(Cl)cc1Cl was read as UCHL1 inh inactive, USP8 block 43, USP7 block inactive, OTUD3 block inactive and USP10 inh inactive.
`Cc1ccc(C2c3c(C)nn(-c4ccccc4)c3Oc3ncn4nc(-c5ccccc5O)nc4c32)cc1` (stereo not drawn) gave UCHL1 inh inactive, USP8 block 40.6, USP7 block inactive, OTUD3 block inactive and USP10 inh inactive.
CC1(C)COC(C)(C)N1C(=O)c1cccc2c1OCO2 was read as UCHL1 inh inactive, USP8 block inactive, USP7 block inactive, OTUD3 block inactive and USP10 inh inactive.
For Cc1nn(Cc2ccccc2)c2sc(C(=O)Nc3nc4ccccc4[nH]3)cc12 the results were UCHL1 inh inactive, USP8 block 83.6, USP7 block inactive, OTUD3 block inactive and USP10 inh inactive.
`COc1cccc(C(=O)OC(C(=O)c2c[nH]c3ccccc23)c2ccccc2)c1OC` (stereo not drawn) gave UCHL1 inh inactive, USP8 block inactive, USP7 block inactive, OTUD3 block inactive and USP10 inh inactive.
O=C(Cc1ccc2c(c1)OCCO2)Nc1ccccc1C(F)(F)F was read as UCHL1 inh inactive, USP8 block inactive, USP7 block inactive, OTUD3 block inactive and USP10 inh inactive.
For O=C(Cn1c(=O)c2sccc2n(Cc2ccc([N+](=O)[O-])cc2)c1=O)NCCc1ccccc1 the results were UCHL1 inh inactive, USP8 block inactive, USP7 block inactive, OTUD3 block inactive and USP10 inh 38.5.
`Cc1nc(-c2ccccc2)nc2c1CC(=O)N2Cc1cccnc1` gave UCHL1 inh inactive, USP8 block 51.6, USP7 block inactive, OTUD3 block inactive and USP10 inh inactive.
`CCCn1c(C(O)c2cccc3ccccc23)nc2ccccc21` (stereo not drawn) gave UCHL1 inh inactive, USP8 block 48, USP7 block inactive, OTUD3 block inactive and USP10 inh inactive.
`O=C(Cn1cc(C(=O)c2ccccc2)c(=O)c2cc3c(cc21)OCCO3)Nc1ccc2c(c1)OCO2` gave UCHL1 inh inactive, USP8 block inactive, USP7 block inactive, OTUD3 block inactive and USP10 inh inactive.
For COc1ccc(-n2c(-c3ccccc3)cn3c(-c4ccccc4)c(-c4ccccc4)nc23)cc1 the results were UCHL1 inh inactive, USP8 block 80, USP7 block inactive, OTUD3 block inactive and USP10 inh inactive.

From PubChem
